An excerpt weighted towards active compounds, which were near 3.6% of everything screened.
OvCa metastasis: inhibitors of ovarian cancer cell adhesion and invasion in omental model; hit rate 0.1% among 46,000; SKOV3ip1-GFP adhesion/invasion on 3D omental model, fluorescence; Potency, µM (series often up to 45.8 µM), hits mostly inhibitors; also: nearly all actives have a fitted effect of over 65% in size
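Adhesion/invasion was scored as fixed GFP-labeled SKOV3ip1 cell counts (488/509 nm), normalized to DMSO and tomatine controls. Cancer cells in serum-free medium, with four compound doses (0.36-46 umol/L), sat 2 hr at RT then 16 hr at 37 C on a 48 hr fibroblast/mesothelial/ECM culture.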
PMP22 txn prim: PMP22 gene transcription modulation. AID 1508649. S16 Pmp22-F2sN Schwann cells, FLuc/NLuc coincidence luminescence, 24 h. Potency, µM (series often up to 57.5 µM), actives largely listed as inhibitors. hit rate 2% among 43,000; active = clear falling dose curves in both reporters; inconclusive = both reporters move, but less clearly or upward; inactive = either reporter flat; the % is the NLuc reporter signal
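Luminescent read-out of sequential FLuc and NLuc signals from a reporter embedded in the Pmp22 3' UTR of S16 Schwann cells, taken after 24 h compound exposure at 37C; compounds reducing both signals score as inhibitors of expression.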
pS6 MEF inh: mTORC1 pathway inhibition measured by phospho-rpS6 | Tsc2-/- p53-/- MEF, phospho-rpS6 immunofluorescence/PI, 24 h | Potency, µM (doses to about 38.3 µM), actives largely listed as inhibitors | hit rate 0.78% among 44,000; also: nearly all actives have a fitted effect of over 50% in size
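Read-out: phospho-S6 Alexa-488 intensity over PI intensity per well, scored as % active cells using thresholds from rapamycin (7.5 nM) and DMSO controls. Tsc2-/-, p53-/- MEFs exposed to compound for 24 h; PI cell count recorded as viability.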
HTT-AS act: HTT-AS promoter activation. HEK293 HTT-AS promoter firefly luciferase reporter, 24 h; response scale: percent change from vehicle, -100% = no light. Potency, µM (doses to about 57.5 µM), hits mostly activators. hit rate 0.24% among 48,000; also: nearly all actives have a fitted effect of over 55% in size
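Firefly luciferase signal from promoter-reporter HEK293 cells was scaled between vehicle (0%) and zero RLU (-100%). Compounds were tested at final concentrations of up to 57.5 uM over 24 h at 37 degrees C. PTC124 at 50 uM final served as control inhibitor.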
S16 F2sN tox: toxic to S16 Pmp22-F2sN Schwann cells; S16 Pmp22-F2sN Schwann cells (luciferase reporters placed in the Pmp22 gene) viability, CellTiter-Glo, 24 h; Potency, µM (titrated, usually from 57.5 µM), hits mostly cytotoxic; hit rate 0.48% among 43,000; AID 1508642; also: nearly all actives have a fitted effect of over 65% in size
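Luminescence from CellTiter-Glo, read by CCD camera after a 15 min room-temperature incubation, served as the viability signal. Reporter Schwann cells (S16 Pmp22-F2sN) had been treated with pin-transferred compounds for 24 h at 37C.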
HTT prom inh: HTT promoter inhibition. hit rate 0.93% among 48,000. Potency, µM (titrated, usually from 57.5 µM), most hits filed as inhibitors. HEK293 HTT promoter firefly luciferase reporter, 24 h; also: nearly all actives have a fitted effect of over 50% in size
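Luminescence was read after Dual-Glo reagent and a 10 min room-temperature incubation. Values were normalized to vehicle (0% activity) and zero RLU (-100% activity). Reporter HEK293 cells had been exposed to compounds (up to 57.5 uM final) for 24 h.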
NLuc sat counter: counter-screen for PMP22 expression modulators: NanoLuc inhibition, saturating substrate. shares compounds with PMP22 txn prim. Secreted NLuc enzyme (filtered S16 cell medium), Nano-Glo luminescence. Potency, µM (top dose mostly 57.5 µM), actives largely listed as inhibitors. hit rate 4% among 690
NLuc Km counter: inhibits NanoLuc under Km conditions, PMP22 counter-screen; shares compounds with PMP22 txn prim; secreted NLuc enzyme, coelenterazine luminescence, Km conditions; Potency, µM (titrated, usually from 57.5 µM), hits mostly inhibitors; hit rate 5% among 690; AID 1508639
FLuc counter: inhibits firefly luciferase, PMP22 counter-screen; Potency, µM (doses to about 57.5 µM), most hits filed as inhibitors; shares compounds with PMP22 txn prim; AID 1508640; purified P. pyralis FLuc, luminescence, 10 min; 690 tested, under 10 active
Target sequence (P08659 whole entry, looked up): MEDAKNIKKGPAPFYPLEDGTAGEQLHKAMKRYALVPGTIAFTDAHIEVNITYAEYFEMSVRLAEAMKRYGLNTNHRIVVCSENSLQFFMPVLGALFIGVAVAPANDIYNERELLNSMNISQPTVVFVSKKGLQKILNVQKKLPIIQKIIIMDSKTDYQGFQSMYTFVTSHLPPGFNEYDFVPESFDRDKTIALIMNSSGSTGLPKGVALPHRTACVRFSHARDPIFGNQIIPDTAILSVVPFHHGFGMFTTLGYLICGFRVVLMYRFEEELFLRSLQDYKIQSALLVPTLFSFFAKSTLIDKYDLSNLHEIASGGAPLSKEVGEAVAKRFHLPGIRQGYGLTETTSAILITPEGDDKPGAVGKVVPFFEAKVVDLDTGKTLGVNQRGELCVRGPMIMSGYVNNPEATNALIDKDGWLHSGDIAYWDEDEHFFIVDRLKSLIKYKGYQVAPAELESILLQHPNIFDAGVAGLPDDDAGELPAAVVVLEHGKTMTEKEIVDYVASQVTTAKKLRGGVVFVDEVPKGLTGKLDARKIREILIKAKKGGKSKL
S16 F2sN tox cnf: S16 Schwann cell cytotoxicity, confirmatory. shares compounds with PMP22 txn prim. S16 Schwann cells viability, CellTiter-Glo ATP luminescence, 24 h. Potency, µM (highest dose often 57.5 µM), usual class: cytotoxic. hit rate 7% among 690
PMP22 txn cnf: PMP22 transcription modulation, confirmatory; shares compounds with PMP22 txn prim; S16 Schwann cells Pmp22-F2sN, dual luciferase, 24 h; Potency, µM (top dose mostly 57.5 µM), usual class: inhibitors; hit rate 22% among 690; active = clear falling dose curves in both reporters; inconclusive = both reporters move, but less clearly or upward; inactive = either reporter flat; the % is the FLuc reporter signal
PMP22 HiBiT cnf: rat PMP22 protein level modulation, confirmatory; S16 Schwann cells Pmp22-HiBiT, luminescence, 48 h; shares compounds with PMP22 txn prim; Potency, µM (doses to about 27.9 µM), most hits filed as inhibitors; 95 tested, under 10 active
Target sequence (P25094 whole entry, looked up): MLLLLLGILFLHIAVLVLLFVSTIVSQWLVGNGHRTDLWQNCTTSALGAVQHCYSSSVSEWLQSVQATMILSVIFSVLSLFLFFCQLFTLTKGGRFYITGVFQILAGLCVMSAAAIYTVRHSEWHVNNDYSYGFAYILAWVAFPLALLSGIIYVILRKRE
Numbers stand for hits; i = inactive; ? = inconclusive; nt = not tested or not shown. Unless noted, calls follow the shape of the dose curve; as a rule, active = well fitted curve in the direction sought with a large enough effect; inconclusive = small, poorly fitted or top-dose-only effect, or another doubt; inactive = no such curve, though single readings can be large; an effect the other way counts as inactive or inconclusive.

SMILES	OvCa metastasis	PMP22 txn prim	pS6 MEF inh	HTT-AS act	S16 F2sN tox	HTT prom inh	others
COC[C@H]1OC(=O)c2coc3c2[C@@]1(C)C1=C(C3=O)[C@@H]2CC[C@H](O)[C@@]2(C)C[C@@H]1OC(C)=O	i	nt	nt	i	nt	?
Cc1c(N)nc([C@H](CC(N)=O)NC[C@@H](N)C(N)=O)nc1C(=O)N[C@H](C(=O)N[C@@H](C)[C@H](O)[C@@H](C)C(=O)N[C@@H](C(=O)NCCc1nc(-c2nc(C(=O)NCCC[S+](C)C)cs2)cs1)[C@@H](C)O)C(O[C@H]1O[C@H](CO)[C@H](O)[C@@H](O)[C@@H]1O[C@H]1O[C@H](CO)[C@@H](O)[C@H](OC(N)=O)[C@H]1O)c1cnc[nH]1 (some centres not stated)	i	nt	nt	i	nt	i
N#Cc1cc2c(nc1SCC(=O)Nc1ccc(C(F)(F)F)cc1)C1CCN2CC1	i	?	i	i	?	14µM
O=c1c2ccccc2nc(/C=C/c2cccc3ccccc23)n1-c1ccccc1Cl	i	?	i	i	?	28µM
CC(C)[C@]12O[C@@H]1[C@@H]1O[C@]13[C@]1(O[C@H]1C[C@@H]1C4=C(CC[C@@]13C)C(=O)OC4)[C@H]2O	i	nt	nt	?	nt	i
Cc1ccccc1-n1c(Cn2cnc3c(N)ncnc32)nc2cccc(C)c2c1=O	?	nt	nt	i	nt	?
C[C@@H]1CC[C@@]2(OC1)O[C@H]1C[C@H]3[C@@H]4CC=C5C[C@@H](O[C@@H]6O[C@H](CO)[C@@H](O[C@@H]7O[C@@H](C)[C@H](O)[C@@H](O)[C@@H]7O)[C@H](O)[C@@H]6O[C@@H]6O[C@@H](C)[C@H](O)[C@@H](O)[C@@H]6O)CC[C@]5(C)[C@@H]4CC[C@]3(C)[C@@H]1[C@H]2C	?	nt	nt	i	nt	i
CCCCNC(=O)c1cc(-c2cccnc2)nc2ccc(S(=O)(=O)NCCCC)cc12	i	?	?	i	25µM	i
CCOc1ccc(N(C(C)C(=O)Nc2cc(Cl)ccc2OC)S(C)(=O)=O)cc1 (configuration not stated)	?	?	7.4µM	i	?	?
CC(C)(O)C=CC(=O)[C@](C)(O)[C@H]1[C@H](O)C[C@]2(C)[C@@H]3CC=C4[C@@H](C=C(O)C(=O)C4(C)C)[C@]3(C)C(=O)C[C@@]12C	1µM	nt	nt	i	nt	?
CC1=C2C[C@@H]3[C@@H](CC=C4C[C@@H](O)CC[C@@]43C)[C@@H]2CC[C@]12O[C@H]1C[C@H](C)CN[C@H]1[C@H]2C	i	nt	nt	i	nt	i
O=C(NCCSc1c(-c2ccc(F)cc2)[nH]c2ccccc12)c1ccc(S(=O)(=O)N2CCOCC2)cc1	?	?	15µM	i	?	?
CC1=C(O)C(=O)C=C2C1=CC=C1[C@@]2(C)CC[C@@]2(C)[C@@H]3C[C@](C)(C(=O)O)CC[C@]3(C)CC[C@]12C	4.2µM	nt	nt	i	nt	?
COC1=CC(C)=C[C@@H](C)[C@@H](O)[C@@H](C)CC(C)=CC=C[C@H](OC)[C@H]([C@@H](C)[C@@H](O)[C@H](C)[C@@]2(O)C[C@@H](O)[C@H](C)[C@@H](C(C)C)O2)OC1=O	?	nt	nt	i	nt	?
N#C[C@H](O[C@@H]1O[C@H](CO[C@@H]2O[C@H](CO)[C@H](O)[C@H](O)[C@H]2O)[C@H](O)[C@H](O)[C@H]1O)c1ccccc1	i	nt	nt	i	nt	?
COc1ccc(NC(=O)CCn2cnc3onc(-c4ccc(F)cc4)c3c2=O)cc1OC	i	11µM	?	i	?	?
CCc1ccc(-n2nc(C)c3c2NC(=O)CSC3c2ccc(OC)cc2OC)cc1 (configuration not stated)	i	?	?	i	?	22µM
CCc1ccc(-n2nc(C)c3c2NC(=O)CSC3c2ccccc2C)cc1 (configuration not stated)	i	?	i	i	?	?
N#Cc1cc2c(nc1SCC(=O)Nc1ccc(Cl)c(C(F)(F)F)c1)C1CCN2CC1	i	?	i	i	?	16µM
C[C@@H]1[C@@H](C(=O)C[C@H]2O[C@@H]3O[C@]4(C)CC[C@@H]5[C@H](C)CC[C@@H]([C@H]2C)[C@@]35OO4)O[C@@H]2O[C@]3(C)CC[C@H]4[C@H](C)CC[C@@H]1[C@@]24OO3	i	nt	nt	i	nt	?
Cc1c(Cl)cccc1NC(=O)c1oc2ccc(S(=O)(=O)N3CCC4(CC3)OCCO4)cc2c1C	i	14µM	13µM	i	?	?	NLuc sat counter=i;NLuc Km counter=i;FLuc counter=i;S16 F2sN tox cnf=i;PMP22 txn cnf=?;PMP22 HiBiT cnf=i
Cc1ccccc1-n1c(/C=C/c2ccccc2F)nc2ccccc2c1=O	i	?	i	i	i	?
